Only some compounds are listed: those with a hit (about 19% of all), similar ones and a draw of the others.
DT40 TDP1 CPT: growth inhibition of DT40 Tdp1-/-;hTDP1 cells with camptothecin (screen for TDP1 inhibitors). Potency, µM (titrated, usually from 46.2 µM), actives largely listed as inhibitors. chicken DT40 Tdp1-/-;hTDP1 cells + 20 nM CPT, ATP luminescence, 48 h. 12% of 420,000 active. AID 686979; also: nearly all actives have a fitted effect of over 55% in size
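Cell growth measured by CellTiter-Glo luminescence after a minimum 48 h, 37 C compound exposure with 20 nM CPT in Tdp1-knockout DT40 cells stably expressing hTDP1, seeded 400/well; qHTS titration format.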
ELG1 DNA repair: inhibitors of ELG1-dependent DNA repair in HEK293T cells | HEK293T ELG1-luciferase reporter, luminescence, 16 h; DNA damage induced by 5-fluorouridine | Potency, µM (top dose mostly 46.1 µM), usual class: inhibitors | 2.3% of 330,000 active | AID 504467; also: nearly all actives have a fitted effect of over 55% in size
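In this reporter screen, reduction of luminescence relative to DMSO vehicle indicated activity. Compounds and 5-fluorouridine were added together to 2,000 cells per well, incubated for 16 hr at 37 °C, then developed with ONE-Glo.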
HT1080NT lethal: kills 2HG-producing HT-1080-NT fibrosarcoma cells; 1.6% of 360,000 active; Potency, µM (doses to about 46.1 µM), hits mostly cytotoxic; HT-1080-NT fibrosarcoma viability, CellTiter-Glo ATP luminescence, 48 h;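 also: NT is the 2HG producing partner of a matched IDH1 knockdown line; nearly all actives have a fitted effect of over 55% in size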
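HT-1080-NT fibrosarcoma cells (2HG-overproducing), 750 cells/well in RPMI with 5% FBS, dosed after 2 h and incubated 48 h at 37C. CellTiter-Glo luminescence normalized to DMSO and no-cell wells; concentration-response curves fitted and classed.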
HT1080 IDH1KD tx: kills HT-1080 cells with IDH1 knockdown | HT-1080 IDH1 knockdown viability, ATP luminescence, 48 h | 2% of 360,000 active | Potency, µM (top dose mostly 46.1 µM), hits mostly cytotoxic
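CellTiter-Glo luminescence after 48 h compound exposure at 37 degrees C of IDH1-knockdown HT-1080 cells in 5% FBS RPMI. %Activity scaled between DMSO wells and cell-free media wells, with curves fitted and assigned curve classes.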
IL-1B inflam inh: inhibitors of inflammasome signaling (IL-1 beta secretion); AID 743279; 4.7% of 360,000 active; THP-1 LPS/ATP IL-1B secretion, AlphaLISA, 16 h; active compounds read low; activity change, % at 57.5 µM; in the data active = activity change below about -50%; inconclusive = mostly about -30% to -49%
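THP-1 cells pretreated 1 hr with compounds (up to 57.5 uM final), then stimulated with LPS (250 ng/mL final) plus ATP (1.25 mM final); secreted IL-1B measured by AlphaLISA after 16 hr, decreased signal indicating inhibition.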
TDP1 cell noCPT: qHTS for Inhibitors of human tyrosyl-DNA phosphodiesterase 1 (TDP1): qHTS in cells in absence of CPT. DT40 Tdp1-/- hTDP1 cells, no CPT, ATP luminescence, 48 h. Potency, µM (doses to about 46.2 µM), hits mostly inhibitors. 15% of 420,000 active. AID 686978, 2013; also: nearly all actives have a fitted effect of over 55% in size
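Growth of hTDP1-complemented DT40 Tdp1-knockout cells is measured by ATP luminescence after at least 48 hr compound exposure at 37 °C, with DMSO substituting for the 20 nM CPT used in the parallel screen.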
Each line names hits and unclear results; the compound was inactive in the other large screens. Unless noted, calls follow the shape of the dose curve; as a rule, active = well fitted curve in the direction sought with a large enough effect; inconclusive = small, poorly fitted or top-dose-only effect, or another doubt; inactive = no such curve, though single readings can be large; an effect the other way counts as inactive or inconclusive.

NC(=O)CC(NC(=O)c1cccc(Br)c1)c1ccc(NC2CCC2)c([N+](=O)[O-])c1 (stereo unspecified)	DT40 TDP1 CPT inconclusive
CCOc1ccccc1NC(=S)NCc1ccccc1	DT40 TDP1 CPT 10µM, HT1080NT lethal inconclusive, TDP1 cell noCPT inconclusive
CN(C)C(=S)NCc1ccccc1	DT40 TDP1 CPT 23µM, TDP1 cell noCPT 10µM
O=C(/C=C/c1ccccc1)CC(=O)c1ccccc1O	DT40 TDP1 CPT inconclusive, ELG1 DNA repair inconclusive, TDP1 cell noCPT 18µM
CCCC1CCC(c2ccc(/C(N)=N/O)cc2)CC1 (stereo unspecified)	DT40 TDP1 CPT inconclusive, IL-1B inflam inh inconclusive, TDP1 cell noCPT 15µM
Cc1ccc(-c2cc(NC(=O)CCl)n(-c3ccccc3)n2)cc1	HT1080NT lethal inconclusive, HT1080 IDH1KD tx inconclusive, IL-1B inflam inh -99, TDP1 cell noCPT 7.3µM
Cc1cc(C(=O)COC(=O)c2cccnc2Cl)c(C)n1-c1c(C)n(C)n(-c2ccccc2)c1=O	none
O=C(Nc1nc2c(s1)CCCC2)c1cccnc1	DT40 TDP1 CPT inconclusive, ELG1 DNA repair inconclusive
N#Cc1ccc(C23CC4(C2)[C@H](CN(Cc2ccc(-c5ccccc5)cc2)[C@@H]4c2ccccc2)C3c2ccc(Cl)nc2)cc1 (stereo partly specified)	DT40 TDP1 CPT inconclusive, TDP1 cell noCPT inconclusive
COc1ccc(CNCCc2ccc([N+](=O)[O-])cc2)c(OC)c1OC	DT40 TDP1 CPT 6.51µM, TDP1 cell noCPT 20.6µM
Cc1ccc(NC(=S)Nc2cccc3cnccc23)c(C)c1	ELG1 DNA repair 21µM, TDP1 cell noCPT inconclusive
COc1ccc(C(c2c(NC(=O)c3ccco3)sc(C)c2C)N2CCOCC2)cc1OC (stereo unspecified)	TDP1 cell noCPT inconclusive
O=C1/C(=C\c2ccco2)NC(=S)N1c1ccccc1	ELG1 DNA repair inconclusive, TDP1 cell noCPT 29µM
CCOC(=O)C1(CCOc2ccccc2)CCN(Cc2ccc(CO)o2)CC1	DT40 TDP1 CPT 8.2µM, TDP1 cell noCPT 2.3µM
Cc1ccccc1NC(=O)C(C)c1cccc(C(=O)c2ccccc2)c1 (stereo unspecified)	TDP1 cell noCPT inconclusive
CC1CCCC(C)N1S(=O)(=O)c1ccc(S(=O)(=O)NCCc2ccncc2)cc1 (stereo unspecified)	DT40 TDP1 CPT inconclusive, IL-1B inflam inh inconclusive, TDP1 cell noCPT inconclusive
Cc1ccccc1C(=O)N/N=C/c1ccccn1	DT40 TDP1 CPT inconclusive, ELG1 DNA repair inconclusive, HT1080 IDH1KD tx inconclusive, TDP1 cell noCPT inconclusive
COc1ccc2[nH]cc(CCNc3ncnc4ccc(-c5ccc6c(c5)OCO6)cc34)c2c1	DT40 TDP1 CPT inconclusive, TDP1 cell noCPT 16µM (no result: ELG1 DNA repair, HT1080NT lethal, HT1080 IDH1KD tx, IL-1B inflam inh)
COc1ccc(Cc2c(-c3ccc(F)cc3)nc3c(C)cc(Br)cn23)c(C)c1	DT40 TDP1 CPT inconclusive, TDP1 cell noCPT 18µM (no result: ELG1 DNA repair)
N#CCCn1cc(C=C(C#N)C#N)c(-c2ccc(Cl)cc2)n1	DT40 TDP1 CPT 16µM, TDP1 cell noCPT inconclusive
O=C(Cn1nnc(-c2ccc(CN3CCOCC3)cc2)n1)Nc1nc(-c2ccccc2)cs1	DT40 TDP1 CPT inconclusive, ELG1 DNA repair inconclusive, HT1080NT lethal inconclusive, TDP1 cell noCPT 21µM
c1ncc2snnc2n1	none (no result: ELG1 DNA repair, HT1080NT lethal, HT1080 IDH1KD tx, IL-1B inflam inh)
O=C(NN=Cc1c[nH]c2ccccc12)NN=Cc1c[nH]c2ccccc12	TDP1 cell noCPT inconclusive (no result: ELG1 DNA repair)
CCC1CCC2(CC1)NC(=O)N(CC(=O)Nc1cccc(S(=O)(=O)N(C)c3ccccc3)c1)C2=O (stereo unspecified)	DT40 TDP1 CPT inconclusive, ELG1 DNA repair inconclusive, HT1080NT lethal inconclusive, HT1080 IDH1KD tx inconclusive, TDP1 cell noCPT inconclusive
Cn1cnc([N+](=O)[O-])c1Oc1cccc(O)c1	DT40 TDP1 CPT inconclusive, IL-1B inflam inh -105, TDP1 cell noCPT 23µM
COc1ccc(N2CC(C(=O)NCCc3ccc(Cl)cc3)CC2=O)cc1 (stereo unspecified)	none
COC(=O)[C@@]12C[C@@H](CC(=O)N3CCCC3)C(=O)N(CCc3ccc(OC)c(OC)c3)C1=CCC(C)(C)C2	DT40 TDP1 CPT inconclusive, TDP1 cell noCPT inconclusive (no result: ELG1 DNA repair)
